# FLuc inh = Firefly luciferase inhibition profiling of diverse chemical library using quantitative high-throughput screening; Luciferin 4-monooxygenase (Photinus pyralis), P08659; purified P. pyralis luciferase, luminescence, biochemical; Potency, µM (doses to about 115 µM), actives largely listed as inhibitors; actives 2.5% (n = 76,000); AID 1347043, 2019; further: nearly all actives have a fitted effect of over 65% in size
#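 Purified 10nM P. pyralis luciferase with 10uM D-luciferin and 10uM ATP in 50mM Tris acetate pH 7.5, 10mM Mg acetate, 0.01% Tween-20, 0.05% BSA. qHTS titration; luminescence read by CCD imager.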
# hNpr1 antagonist = Natriuretic polypeptide receptor (hNpr1) antagonism - Primary qHTS | Atrial natriuretic peptide receptor 1 (Homo sapiens), P16066 | HEK293 hNpr1 GloSensor cGMP, ANP-stimulated luminescence | Potency, µM (series often up to 46.3 µM), for inactives: top-dose activity change, negative = inhibition, actives largely listed as inhibitors | actives 1.6% (n = 76,000); calls by dose curve; further: nearly all actives have a fitted effect of over 60% in size
#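 Compound pre-incubated 30 min at room temperature on GloSensor-loaded HEK293 cells stably carrying hNpr1 and the pGS-40F cGMP biosensor. Stimulation uses hNppA at 0.1 nM final; luminescence is taken at baseline and 20 min post-agonist.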
# HEK cytotox = Cytotoxic Profiling in HEK 293 Cell Line of Diverse Libraries Using Quantitative High-Throughput Screening | actives 6.6% (n = 94,000) | Potency, µM (series often up to 115 µM), without a hit: top-dose activity change, negative = cytotoxicity, hits mostly inhibitors | HEK 293 viability, ATP luminescence (CellTiter-Glo), 48-72 h; further: nearly all actives have a fitted effect of over 60% in size
#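 qHTS cytotoxicity; HEK 293, 250 cells/well; compound pinned; 48 or 72 hr, 37 degree Celsius, 5% CO2, 95% humidity; CellTiter-Glo, 10 min RT; luminescence (ATP).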
# 3T3 cytotox = Cytotoxic Profiling in NIH 3T3 Cell Line of Diverse Libraries Using Quantitative High-Throughput Screening; NIH 3T3 viability, CellTiter-Glo ATP luminescence, 48-72 h; Potency, µM (doses to about 96.7 µM), for inactives: top-dose activity change, negative = cytotoxicity, usual class: inhibitors; actives 4.3% (n = 94,000); AID 1345082, 2018; further: nearly all actives have a fitted effect of over 55% in size
#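 NIH 3T3 cells at 400 cells/well received 23 nL of compound by pintool and were incubated 48 or 72 h at 37 °C. Viability was read as ATP-coupled CellTiter-Glo luminescence.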
# * = called active by the depositor; i = inactive; u = inconclusive; x = not tested or not shown; [ ] = remark or other dose. Compounds with a hit are over-represented: about 11% of the library has one in this group of screens. Unless noted, the call rests on the fitted dose curve; in most records, active means well fitted curve in the direction sought with a large enough effect; inconclusive means small, poorly fitted or top-dose-only effect, or another doubt; inactive means no such curve, though single readings can be large; an effect the other way counts as inactive or inconclusive. On the % scale 0 is the no-effect control and ±100 the full control effect; potency means the concentration at half of the fitted maximal effect.
SMILES,FLuc inh,hNpr1 antagonist,HEK cytotox,3T3 cytotox
O=C(NCCn1cccc1-c1nc(-c2ccc3c(c2)OCO3)no1)c1ccc2c(c1)OCO2,10µM*,-17%,-7%,-8%
O=C(NC1CCN(c2cc(-c3ccc(F)cc3)[nH]n2)C1)c1ccccc1 (stereo not given),i,-14%,u,u
Cn1nccc1C(=O)N1CCC(Oc2ccccc2)C1 (stereo not given),i,4%,1%,-9%
CC(C)(C)C(=O)N1CCCC2(CNc3ncccc3[S+](=O)([O-])N2)C1 (stereo not given),x,x,-14%,-17%
Cc1ccc(S(=O)(=O)N2c3ccccc3CC2c2nnc(C3CCOCC3)o2)cc1F (stereo not given),i,-8%,25µM*,u
O=C(Cc1ccccc1)N1CC(Oc2ccc(-c3nc(-c4ccccc4)no3)cc2)C1,u,u,u,-5%
COc1cccc(-c2cc(C3CCN(C(=O)Nc4cccc(C)c4)CC3)[nH]n2)c1,u,-23%,u,u
COC(=O)[C@@H]1Cc2c([nH]c3ccccc23)[C@H]2C[C@@H](NCCc3cnc[nH]3)C[C@@H](c3ccccc3F)N21,i,-14%,25µM*,28µM*
Cc1cc2c(-c3cccc(OC(C)C)c3)nc(-c3c(C)noc3C)cc2[nH]1,i,-1%[70.6 µM],28µM*,50µM*
CC(C)CCN1CCCC2(CC(Cc3ccccc3)=NO2)C1 (stereo not given),i,9%[70.6 µM],100µM*,-20%[138 µM]
COc1ccc(-c2cc(N3CCN(C(=O)Cc4ccc(Br)cc4)CC3)n[nH]2)cc1,i,u,1%,i
O=C(Cc1ccc2c(c1)OCO2)N1CCOCC2(CN(Cc3ccccc3)C2)C1,i,1%[70.6 µM],u,u
COCC[C@]1(O)CCN(Cc2cc(F)ccc2-n2cccn2)C[C@H]1C,i,-14%,u,2%
CN1CCN(c2nc3c(c(=O)[nH]2)CCN(Cc2cc(Cl)ccc2F)CC3)CC1,i,-1%,4%,-12%
Cc1ccc(Nc2ccnc(N3CCN(C(=O)c4ccccc4Cl)CC3)n2)cc1,x,x,40µM*,u
Cc1ccc2c(C)c(C(=O)N3C[C@@H](NS(C)(=O)=O)[C@H](C(C)C)C3)oc2c1,i,0%,45µM*,u
COc1ccc(F)cc1-c1ccc(CN2CCCCC2C(=O)NCc2ccccc2F)cc1 (stereo not given),x,x,25µM*,u
O=C(c1ccc[nH]c1=O)N1CCC(n2cc(-c3nc(-c4ccccc4)no3)nn2)CC1,u,-14%,6%,-28%
COc1ccc(-c2cc(N3CCN(C(=O)c4cccc(OC)c4OC)CC3)n[nH]2)cc1,i,3%,u,u
COc1ccccc1CC(=O)Nc1ccc2c(N3CCCCC3)ncnc2c1,i,u,25µM*,u
COc1ccc(-c2cc(-c3cccc(NC(C)=O)c3)cn3cncc23)cc1,u,-18%[70.6 µM],u,u
CC(C)(O)C#Cc1ccc(C(=O)N2CC(=O)N(C3CCCCC3)CC(OCc3cccnc3)C2)o1 (stereo not given),i,0%,-3%,-6%
COc1ccccc1C(=O)Nc1ccc([C@H]2OCC(=O)N(Cc3ccccc3)[C@@H]2CO)cc1,i,2%,u,u
COc1ccc(CC(=O)Nc2ccc3c(c2)CN(CCOc2ccccc2)C(=O)C(C)O3)cc1 (stereo not given),i,-17%,45µM*,u
COCC(=O)N1CCN(C(=O)c2nc3cccnc3n(-c3ccccc3OC)c2=O)CC1,x,x,-1%,-16%
SMILES,FLuc inh,hNpr1 antagonist,HEK cytotox,3T3 cytotox
Cc1cc(N2CCN(Cc3ccccc3)CC(O)C2)nc(N)n1 (stereo not given),i,1%,-20%,-17%
COc1ccc2c(c1)OCC(C(=O)NCCNc1cc(C)ccn1)C2 (stereo not given),i,2%,-15%,79µM*
Cc1ccc(Nc2ccnc(N3CCC(NC(=O)NC4CCCC4)CC3)n2)cc1,x,x,-27%,-10%
C=CCOC(=O)C1=C(C)N=C2SC=C(CC(=O)N3CCOCC3)N2C1c1ccc(C)cc1C (stereo not given),u,u,u,-15%
Fc1ccccc1CN1CCNc2cc(Nc3ccccc3)ncc2C1,20µM*,-3%[70.6 µM],112µM*,50µM*
Cc1ccc(-c2noc([C@@H]3C[C@@H](O)CN3CC3CC3)n2)cc1F,50µM*,-5%[70.6 µM],u,u
COc1ccc(F)cc1-c1ccc(CN2CCC(NC(=O)c3ccc(NC(C)=O)cc3)C2)cc1 (stereo not given),x,x,u,20µM*
O=C(NCCc1ccccc1F)c1ccc2nc(-c3cccnc3Cl)oc2c1,x,x,40µM*,-26%
Fc1ccc2nc([C@H]3CCN(Cc4ncc[nH]4)C3)[nH]c2c1,i,-3%[70.6 µM],u,u
CCC1CN(c2ccc(-c3nc(-c4ccc(OC)cc4)no3)cn2)CCN1C (stereo not given),u,-4%,u,79µM*
COc1ccccc1CNC(=O)c1nnn2cc(C)[nH]c(=O)c12,i,0%,1%,-6%
Cc1noc(-c2ccc(OC3CN(C(=O)c4cccc5[nH]ccc45)C3)cc2)n1,35µM*,u,u,u
O=C(c1ccc(Cl)cc1)N1CCC2(COc3ccncc3[S+](=O)([O-])N2)C1 (stereo not given),x,x,-5%,u
COCCNC(=O)c1cc(C(C)(C)C)nc2c1cnn2C,x,x,u,-26%[138 µM]
O=C(COc1ccc(-c2nnc3n2CCCC3)cc1)Nc1ccc(Cl)cc1,i,1%,-22%,-5%
COc1ccc(-c2noc(C(=O)O)c2[C@@H](C)NC(=O)CC(C)C)cc1,i,2%[70.6 µM],i,i
COc1ccccc1[C@@H]1CN(C(=O)c2cc(C(C)C)[nH]n2)C[C@H]1C(=O)O,i,-9%,-2%,-14%
O=C(NCCc1cccs1)c1cccc2c1CCN2C(=O)Nc1ccccc1,16µM*,-20%,u,u
CC(C)(C)NC(=O)NCc1cc2n(n1)CCCN(C(=O)C1CCC1)C2,i,4%,-3%,-3%
O=C(O)CCc1nc(C2CCOCC2)n[nH]1,i,0%,-10%,-4%
Cn1ccnc1CN1CCCC12CCN(c1ccc(C(F)(F)F)cn1)CC2,i,-24%,50µM*,u
O=C(Cc1cccc(Cl)c1)N1CCN(c2ccc3nnc(-c4ccccc4)n3n2)CC1,x,x,45µM*,u
O=C(Nc1cccc(C(F)(F)F)c1)N[C@H]1[C@H](O)[C@@H](Oc2ccccc2)[C@@H]2OC[C@H]1O2,i,-28%[70.6 µM],u,79µM*
CCc1nnc([C@@H]2CC(F)(F)CN2C(=O)CCn2cc(C)cn2)o1,i,-2%,3%,-6%
COc1ccc(-c2noc([C@@H]3C[C@@H](O)CN3Cc3cccc(C#N)c3)n2)cc1,22µM*,u,u,-26%[138 µM]

# From PubChem
